Hits are enriched below; roughly 9.2% of the tested compounds scored in any of these assays.
Rab9 prom act – qHTS Assay for Rab9 Promoter Activators; Potency, µM (highest dose often 9.22 µM), for inactives: at the top dose activation, negative = inhibition, hits mostly activators; 320,000 compounds, 2.8% hits; Huh7 Rab9 promoter-luciferase reporter, luminescence, 24 h; note: % of control where 0% means no effect; nearly all actives have a fitted effect of over 60% in size
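Cells were plated at 1500 per well in reduced-serum medium with 10% FBS and left 2 h. Compound in DMSO was then added for 24 h at 37 °C. Reporter signal was read by luminescence after 10 min with luciferase detection reagent.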
NPC1 prom act – qHTS Assay for NPC1 Promoter Activators | Huh7 NPC1 promoter luciferase reporter, 24 h | 320,000 compounds, 2.4% hits | Potency, µM (doses to about 9.22 µM), for the others: at the top dose activation, hits mostly activators; note: % of control where 0% means no effect; nearly all actives have a fitted effect of over 60% in size
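Luminescence from an NPC1 promoter-driven luciferase reporter in stably transfected Huh7 cells was measured after 24 h compound treatment at 37 °C, followed by 10 min ambient incubation with luciferase detection reagent.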
FLuc modulator – qHTS profiling assay for firefly luciferase inhibitor/activator using purifed enzyme and Km concentrations of substrates (counterscreen for miR-21 project) | Luciferin 4-monooxygenase (Photinus pyralis), P08659 | purified FLuc, Km substrates, luminescence inhibition | Potency, µM (titrated, usually from 57.5 µM), inactives show top-dose activity change, negative = inhibition, most hits filed as inhibitors | 360,000 compounds, 6.9% hits;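 note: plate controls were vehicle for no effect and reference inhibitor for full effect; nearly all actives have a fitted effect of over 55% in size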
Target sequence (P08659 whole entry, looked up): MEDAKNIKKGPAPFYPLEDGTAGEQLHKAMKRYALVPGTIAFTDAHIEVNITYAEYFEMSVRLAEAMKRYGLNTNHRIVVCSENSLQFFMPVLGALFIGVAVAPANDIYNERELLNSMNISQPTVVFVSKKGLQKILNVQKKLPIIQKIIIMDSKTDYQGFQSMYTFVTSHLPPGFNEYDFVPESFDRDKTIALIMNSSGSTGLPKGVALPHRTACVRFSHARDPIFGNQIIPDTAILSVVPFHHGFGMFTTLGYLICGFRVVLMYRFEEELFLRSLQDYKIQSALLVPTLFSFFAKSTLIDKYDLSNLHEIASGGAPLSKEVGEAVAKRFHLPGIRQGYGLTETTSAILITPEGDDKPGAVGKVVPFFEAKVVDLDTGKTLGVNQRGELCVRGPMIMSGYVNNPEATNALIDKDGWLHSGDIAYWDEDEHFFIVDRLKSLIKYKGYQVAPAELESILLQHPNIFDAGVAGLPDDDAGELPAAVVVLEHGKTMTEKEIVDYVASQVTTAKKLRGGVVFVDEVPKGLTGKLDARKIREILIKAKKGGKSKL
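Purified P. pyralis luciferase (10nM final) with 10uM D-luciferin and 10uM ATP (Km levels) in 50mM Tris acetate pH 7.5, 10mM Mg acetate, 0.01% Tween-20, 0.05% BSA; qHTS 6-point titration, ~60 µM downward; luminescence read.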
ELG1 genotoxic – qHTS screen for small molecules that induce genotoxicity in human embryonic kidney (HEK293T) cells expressing luciferase-tagged ELG1; Potency, µM (titrated, usually from 46 µM), for the others: at the highest dose activity change, positive = activation, usual class: activators; AID 504466, 2011; HEK293T ELG1-luciferase reporter, luminescence, 16 h; 330,000 compounds, 1.3% hits; note: % of control where 0% means no effect; nearly all actives have a fitted effect of over 60% in size
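Genotoxic stress is detected as increased luminescence from luciferase-tagged ELG1 in HEK293T cells, measured with ONE-Glo after a 16 hr treatment at 37 °C.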
SMN2 splice up – qHTS Assay for Enhancers of SMN2 Splice Variant Expression. 210,000 compounds, 2.8% hits. Potency, µM (top dose mostly 46.1 µM), without a hit: at the highest dose activity change, positive = activation, most hits filed as activators. HEK293 SMN2-luciferase splicing reporter, luminescence, 30-36 h; note: % of control where 0% means no effect; nearly all actives have a fitted effect of over 55% in size
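qHTS luciferase splicing reporter: luminescence rises when SMN2 exon 7 is included in transfected HEK293 cells. Compound exposure lasted 30-36 h at 37C, with 4.5 mM final sodium butyrate as control, followed by a ONE-Glo read.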
ELG1 DNA repair – qHTS screen for small molecules that inhibit ELG1-dependent DNA repair in human embryonic kidney (HEK293T) cells expressing luciferase-tagged ELG1; HEK293T ELG1-luciferase reporter, luminescence, 16 h; DNA damage induced by 5-fluorouridine; Potency, µM (series often up to 46.1 µM), without a hit: at the top dose activity change, negative = inhibition, usual class: inhibitors; 330,000 compounds, 2.3% hits; AID 504467, 2011; note: % is set by controls: 0 for no effect and ±100 for the full control effect; nearly all actives have a fitted effect of over 55% in size
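5-Fluorouridine DNA damage + compound/DMSO, 2,000 cells/well, 16 h, 37 °C/5% CO2. ONE-Glo, 30 min RT, luminescence. Readout = decrease in reporter signal.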
An asterisk follows results filed as active; [ ] = remark or other dose. Calls come from the whole dose curve; as a rule, active = well fitted curve in the direction sought with a large enough effect; inconclusive = small, poorly fitted or top-dose-only effect, or another doubt; inactive = no such curve, though single readings can be large; an effect the other way counts as inactive or inconclusive. Potency is the fitted concentration of half-maximal effect.

What do the screens show for `Cc1ccccc1NC(=O)CSc1nnc(-c2cccs2)o1`?
FLuc modulator: -9.4%

What do the screens show for `CCc1ccc2nc(N3CCC(C(=O)O)CC3)sc2c1`?
FLuc modulator: 0.213µM*; SMN2 splice up: inconclusive

How did CCc1ccc(S(=O)(=O)Nc2cc(-c3cn4ccccc4n3)ccc2C)cc1 do in these assays?
FLuc modulator: inconclusive; SMN2 splice up: 8.7%

What do the screens show for `CCn1c(SCC(=O)Nc2ccc(OC)cc2)nc2nc3c(cc2c1=O)COC(C)(C)C3`?
Rab9 prom act: -1.6%; NPC1 prom act: -5.2%; FLuc modulator: 3.1%; ELG1 genotoxic: -6.9%; ELG1 DNA repair: 20.6µM*

What do the screens show for `O=C(N/N=C/c1cn(-c2ccccc2)nc1-c1cc2ccccc2o1)c1ccncc1`?
Rab9 prom act: 2.24µM*; NPC1 prom act: 2.82µM*; FLuc modulator: 1.9µM*; ELG1 genotoxic: inconclusive; SMN2 splice up: 7.08µM*; ELG1 DNA repair: inconclusive

Results for COc1ccccc1NC(=S)N1CCC(c2nc3cc(C)c(C)cc3[nH]2)CC1 ?
Rab9 prom act: 21.9%; NPC1 prom act: 4.3%; FLuc modulator: 13.5µM*; ELG1 genotoxic: 5.6%; SMN2 splice up: -1.4%; ELG1 DNA repair: -1.4%

Results for CC(=O)c1c(C)oc2ccc(N(C(=O)Oc3ccccc3)S(=O)(=O)c3ccccc3)cc12 ?
FLuc modulator: 2.4%; SMN2 splice up: -14.8%

What do the screens show for `COc1ccc(S(=O)(=O)c2cnc(SCC(=O)Nc3cc(F)ccc3C)[nH]c2=O)cc1Cl`?
FLuc modulator: 9.53µM*; SMN2 splice up: -7.8%

How did C/C(=N\NC1=NCCN1)c1ccc(Cl)cc1 do in these assays?
Rab9 prom act: -3.2%; NPC1 prom act: -3.5%; FLuc modulator: 2.5%; ELG1 genotoxic: -0.4%; ELG1 DNA repair: 0.6%

What do the screens show for `CCCCc1c(C)c2ccc(OCC(C)=O)cc2oc1=O`?
Rab9 prom act: 2.82µM*; NPC1 prom act: 3.16µM*; FLuc modulator: 19µM*; ELG1 genotoxic: 5.17µM*; SMN2 splice up: 15.8µM*; ELG1 DNA repair: inconclusive

How did CN(C)C[C@@H](O)c1ccc(Cl)c2ccccc12 do in these assays?
SMN2 splice up: -0.4%[9.22 µM]

Results for CC(=O)Nc1ccc(C2C(=O)c3ccccc3C2=O)cc1 ?
Rab9 prom act: inconclusive; NPC1 prom act: inconclusive; FLuc modulator: 2.13µM*; ELG1 genotoxic: 23.1µM*; ELG1 DNA repair: inconclusive

What do the screens show for `COc1ccc(C(=O)/C=C/c2ccc(OC)c(COc3ccc(F)cc3)c2)cc1`?
Rab9 prom act: 19.2%; NPC1 prom act: 1.8%; FLuc modulator: 5.36µM*; ELG1 genotoxic: -2.8%; ELG1 DNA repair: 1.7%

Results for c1ccc2c(c1)nc1n2CCN1CCN1CCCC1 ?
Rab9 prom act: 1.5%; NPC1 prom act: -1.7%; FLuc modulator: 0.9%; ELG1 genotoxic: 0.3%; ELG1 DNA repair: 2.3%
